The campaign covered roughly 360,000 compounds. About 1,200 (0.33%) were called active. The sample as a whole holds a higher share of actives than the screen did. Unmarked numbers belong to inactive results.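 How the source made its calls: active means activation above the run's mean compound activation plus 3 SD (cut at about 16% in these data); inactive means the rest.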
Each compound was assayed against Muscarinic acetylcholine receptor M1 (Homo sapiens) (UniProt P11229) (assay: human M1 muscarinic receptor agonists, primary screen, Fluo-8 calcium fluorescence, CHO-K1 cells, HTS (AID 588814;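 further: peak over basal fluorescence ratio within a 140 s kinetic read after compound addition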)). Conditions: CHO-K1 hM1, Fluo-8 calcium fluorescence, agonist mode; at 3 µM; active compounds read high; 0% DMSO, 100% acetylcholine EC100.
Chain of Muscarinic acetylcholine receptor M1 (Homo sapiens) (P11229 whole entry, looked up): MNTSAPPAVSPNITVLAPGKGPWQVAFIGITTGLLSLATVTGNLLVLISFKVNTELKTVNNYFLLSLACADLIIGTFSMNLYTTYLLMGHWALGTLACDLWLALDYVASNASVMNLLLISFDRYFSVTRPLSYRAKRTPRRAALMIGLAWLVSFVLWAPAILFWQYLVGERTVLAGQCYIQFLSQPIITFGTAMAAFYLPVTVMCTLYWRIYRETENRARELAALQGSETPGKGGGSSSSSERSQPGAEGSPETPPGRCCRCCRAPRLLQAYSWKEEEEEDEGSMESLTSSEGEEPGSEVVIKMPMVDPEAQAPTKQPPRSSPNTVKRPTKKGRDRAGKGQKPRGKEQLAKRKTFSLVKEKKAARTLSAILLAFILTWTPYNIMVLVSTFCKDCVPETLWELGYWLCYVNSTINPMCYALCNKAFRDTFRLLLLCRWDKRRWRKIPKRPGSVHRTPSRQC
With `COc1ccc(Nc2nc(N)nc(CSC(=S)N3CCC(C)CC3)n2)cc1` the activation was -4.28%. `COc1cccc(CNCCc2c[nH]c3ccccc23)c1OCc1ccccc1F` was tested, and the activation was 16.5% (active). Compound `COc1ccc(C2(C)NC(=O)N(CC(=O)c3ccc4c(c3)OCO4)C2=O)cc1` (centres undefined) has an activation of 10.2%. `Cc1ccccc1NC(=O)c1cc(S(=O)(=O)N2CCOCC2)cs1` showed an activation of -2.94%. `O=C1Nc2ccc([N+](=O)[O-])cc2C1=Nc1cccc(CO)c1` gave an activation of 0.24%. With `CN(C)c1ccc(/C=C2\NC(=S)N(Cc3ccccc3)C2=O)cc1` the activation was 47.3% (active). In the case of `Cc1ccc(-n2nc3c(c2NC(=O)CCC2CCCCC2)CS(=O)C3)cc1` (centres undefined), the activation is reported as -1.89%. Work on `O=C(CCN1CCN(c2ccccc2)CC1)NNC(=S)Nc1ccccc1` yielded an activation of -3%. With `Cc1nn(C)cc1N1C(=O)c2cccc3c(N)ccc(c23)C1=O` the activation was 44.5% (active). Work on `CCc1nc2c(OCCC3CCCCC3)cccn2c1N(C)C(=O)c1ccco1` yielded an activation of -9.74%. Compound `Cc1ccc(NS(=O)(=O)c2cc3c(cc2C)NC(=O)CO3)cc1` has an activation of 1.51%. For `O=C(/C=C/c1ccc(F)cc1)NC(=S)NNC(=O)c1cccnc1`, the activation was 1.15%. `O=C(CCc1ccccc1)NNC(=O)COc1ccc(Cl)cc1` showed an activation of 1.21%. `O=C(Cn1ncc2c3ccccc3n(Cc3ccccc3)c2c1=O)NCc1ccccn1` gave an activation of -0.49%. `CC1CCC2(CC1)NC(=O)N(CC(=O)c1ccc3c(c1)OCO3)C2=O` (centres undefined) was tested, and the activation was -2.81%. `Cc1ccc(N2C(=O)C3C4C=CC(CC4)C3C2=O)cc1Cl` (centres undefined) showed an activation of -1.43%. `COc1ccc(OC)c(NC(=O)c2cc(-c3cc(F)ccc3OCC3CCCO3)n[nH]2)c1` (centres undefined) gave an activation of -6.22%. For `Nc1ccc2nc3c(=O)[nH]c(=S)[nH]c3nc2c1`, the activation was 18.4% (active). Work on `COc1ccc(C(C#N)=C2C=CC(=NO)c3ccccc32)cc1` yielded an activation of -8%. With `O=C(COc1ccc(Cl)cc1)Nc1ccccc1CO` the activation was -3.25%. Compound `COc1ccc(C(=O)NC(=O)CSc2nnc(-c3ccco3)n2-c2ccccc2)cc1` has an activation of -3.2%. `Cc1ccccc1N/C(SCc1ccc(Cl)cc1)=C(/C#N)C(N)=O` was tested, and the activation was -7.61%. Compound `COc1ccc(C(CCNCc2ccccc2F)c2ccc(F)cc2)cc1` (centres undefined) has an activation of -4.82%. Compound `CC1=NCCN1S(=O)(=O)c1ccc(Br)c(C)c1` has an activation of -3.91%. Work on `CCOCc1nnc(NC(=O)CCC2CCCCC2)s1` yielded an activation of -1.9%. Compound `Cc1ccc(-c2nn(-c3ccccc3)cc2C(=O)NC2CCC(O)CC2)cc1` (centres undefined) has an activation of 0.01%. Work on `CC(=O)OCCC(C)C` yielded an activation of -3.12%. `NC(=O)c1ccc(NC(=O)COC(=O)c2c3c(nc4ccccc24)/C(=C\c2ccc4c(c2)OCO4)CCC3)cc1` was tested, and the activation was 38.3% (active). For `O=C(COC(=O)c1ccc(Cl)nc1)NCc1ccc2c(c1)OCO2`, the activation was -4.12%. For `COc1ccc(CCCc2nnc(SCc3nc4ccccc4c(=O)[nH]3)n2C)cc1`, the activation was -15.5%. `Cc1nc([N+](=O)[O-])c(NCCCO)n1Cc1ccccc1` gave an activation of -5.22%. With `CCN1CCN(c2cc3nc(C)n(Cc4ccccc4)c(=O)c3cc2NC(=O)c2ccccc2F)CC1` the activation was -9.45%. `O=C1CCN(CCCc2ccccc2)CCN1CCO` gave an activation of -5.68%. For `O=C(Nc1ccc(F)cc1)C1CCCN(S(=O)(=O)c2ccc(-n3cnnn3)cc2)C1` (centres undefined), the activation was -3.35%. For `CCCCC(=O)NNC(=S)NC(=O)C(c1ccccc1)c1ccccc1`, the activation was 88.8% (active). `CCOC(=O)C(CC)/C(C)=N\NC(=O)c1cccc(C)c1` (centres undefined) was tested, and the activation was -0.97%. With `CC(C)COC(=O)c1ccc(NC(=O)C2C3C=CC(C3)C2C(=O)O)cc1` (centres undefined) the activation was -3%. In the case of `CC(C)(C)OC(=O)N/N=C/c1cn(-c2ccccc2)nc1-c1cccnc1`, the activation is reported as 24% (active). In the case of `Cc1occc1-c1nnc(SCC(=O)NC2(C#N)CCCC2)n1C`, the activation is reported as -1.84%. For `CCOC(=O)c1nnn2c3ccccc3c(=O)n(C)c12`, the activation was -1.59%. `Cc1ccc(SCC(=O)Nc2nncs2)cc1` gave an activation of 0.6%. With `Cn1nc(C(F)(F)F)c2cc(NC(=O)OCC(C)(C)C)sc21` the activation was -6.85%. Work on `CCN(CC)c1ccc(S(=O)(=O)N2CCOCC2)cc1NC(=O)CSc1cccc[n+]1[O-]` yielded an activation of -5.92%. In the case of `COc1ccc(N2C(=O)CCC(C(=O)Nc3ccccn3)C2c2ccc(OC)c(OC)c2)cc1` (centres undefined), the activation is reported as 5.33%. For `O=C(OCC(=O)N1CCCCCC1)c1cccc(Cl)c1Cl`, the activation was -4.74%. For `Cc1ccc(Cn2c(C)c3cnn(CC(=O)NCc4ccccn4)c(=O)c3c2C)cc1`, the activation was 8.5%. `CCOc1ccc(NC(=O)CC(Cc2ccc(Cl)cc2)C(=O)O)cc1` (centres undefined) gave an activation of -7.97%. For `Cc1ccc(S(=O)(=O)Oc2ccc(/C=N/NC(=O)c3c(Cl)cnn3C)cc2)cc1`, the activation was -4.49%. In the case of `O=C(NCCc1c[nH]c2ccccc12)C1CCN(Cc2ccc(Br)cc2)CC1`, the activation is reported as -4.6%. `Nc1nc(SCC(=O)NNc2c(Cl)cc(Cl)cc2Cl)n[nH]1` showed an activation of -4.83%. `CC(C)c1ccc(NC(=O)Cn2ncc3ccccc32)cc1` was tested, and the activation was -2.42%. In the case of `CC(C[N+](C)(C)C)OC(N)=O` (centres undefined), the activation is reported as 87.5% (active). `COc1ccccc1N1CCN(C(=O)c2cn(-c3ccccc3)nc2-c2cccnc2)CC1` gave an activation of 0.62%. Work on `COCCCNC(=O)c1cccc2c(-c3ccc(O)c(OC)c3)coc12` yielded an activation of 0.67%. `CN(C(=O)CN(CCO)CC(=O)N(C)C(C)(C)Cc1ccccc1)C(C)(C)Cc1ccccc1` was tested, and the activation was 27.2% (active). Work on `CC1CCN(C(=O)CSc2nnc(-c3ccco3)n2N)CC1` yielded an activation of -4.05%. In the case of `Cc1ccc(-n2nc(C)c(/C=N/NC(=O)c3cccs3)c2Cl)cc1`, the activation is reported as 16.7% (active). In the case of `O=c1[nH]c2ccccc2n1C1CCN(CCOc2ccccc2)CC1`, the activation is reported as 75.4% (active). `COc1ccc(CNC(=O)c2nnn(CC(=O)Nc3cc(C)cc(C)c3)c2N)cc1` was tested, and the activation was -1.24%.

Source: PubChem BioAssay AID588814 (The Scripps Research Institute Molecular Screening Center, 2011)
